# TDP1 cell CPT: DT40-hTDP1 cell growth loss with CPT; hit rate 12% among 420,000; Potency, µM (highest dose often 46.2 µM), for the others: at the highest dose activity change, negative = growth inhibition, hits mostly inhibitors; chicken DT40 Tdp1-/-;hTDP1 cells + 20 nM CPT, ATP luminescence, 48 h; further: potency means the concentration at half of the fitted maximal effect; nearly all actives have a fitted effect of over 55% in size
#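 Chicken DT40 Tdp1-/- cells complemented with human TDP1, 400 cells/well, exposed to compounds plus 20 nM camptothecin for at least 48 h at 37 C; viability read as ATP content by CellTiter-Glo luminescence.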
# HT1080 IDH1KD tx: kills HT-1080 cells with IDH1 knockdown | HT-1080 IDH1 knockdown viability, ATP luminescence, 48 h | Potency, µM (series often up to 46.1 µM), inactives show top-dose activity, negative = toxicity, most hits filed as cytotoxic | hit rate 2% among 360,000 | AID 686971;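 further: potency means the concentration at half of the fitted maximal effect; 0% = DMSO wells and -100% = cell-free medium wells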
#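 Cytotoxicity counter-line: IDH1KD HT-1080, 48 h, CellTiter-Glo. Curves classed by r2, magnitude and activity.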
# DT40 TDP1 no CPT: qHTS for Inhibitors of human tyrosyl-DNA phosphodiesterase 1 (TDP1): qHTS in cells in absence of CPT; DT40 Tdp1-/- hTDP1 cells, no CPT, ATP luminescence, 48 h; Potency, µM (highest dose often 46.2 µM), inactives show at the highest dose activity change, negative = growth inhibition, usual class: inhibitors; AID 686978, 2013; hit rate 15% among 420,000; further: potency means the concentration at half of the fitted maximal effect; nearly all actives have a fitted effect of over 55% in size
#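 Luminescent ATP content (CellTiter-Glo) served as the growth readout. Knockout chicken DT40 cells expressing human TDP1 were exposed to compounds without camptothecin for a minimum 48 hr at 37 °C.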
# HT1080-NT tox: kills 2HG-producing HT-1080-NT fibrosarcoma cells; HT-1080-NT fibrosarcoma viability, CellTiter-Glo ATP luminescence, 48 h; Potency, µM (top dose mostly 46.1 µM), without a hit: at the top dose activity, negative = less viability, hits mostly cytotoxic; AID 686970; hit rate 1.6% among 360,000;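 further: NT is the 2HG producing partner of a matched IDH1 knockdown line; potency means the concentration at half of the fitted maximal effect; 0% = DMSO-treated cells and -100% = media-only wells without cells; nearly all actives have a fitted effect of over 55% in size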
#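 Compounds were tested in concentration-response format on HT-1080-NT cells for 48 hours at 37 degrees C. Cell viability came from CellTiter-Glo luminescence; curves were classified by r2, response magnitude and activity.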
# IL1B secr inh: inhibitors of inflammasome signaling (IL-1 beta secretion); AID 743279; THP-1 LPS/ATP IL-1B secretion, AlphaLISA, 16 h; active compounds read low; activity change, % at 57.5 µM; hit rate 4.7% among 360,000; in the data active means activity change below about -50%; inconclusive means mostly about -30% to -49%
#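 THP-1 cells pretreated 1 hr with compounds (up to 57.5 uM final), then stimulated with LPS (250 ng/mL final) plus ATP (1.25 mM final); secreted IL-1B measured by AlphaLISA after 16 hr, decreased signal indicating inhibition.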
# An asterisk follows results filed as active; i = inactive; ? = inconclusive; . = no result given. This is a sample that favours compounds with a hit; in the whole collection about 19% have one here. Unless noted, the call rests on the fitted dose curve; in most records, active means well fitted curve in the direction sought with a large enough effect; inconclusive means small, poorly fitted or top-dose-only effect, or another doubt; inactive means no such curve, though single readings can be large; an effect the other way counts as inactive or inconclusive. Unless noted, on the % scale 0 is the no-effect control and ±100 the full control effect.
SMILES,TDP1 cell CPT,HT1080 IDH1KD tx,DT40 TDP1 no CPT,HT1080-NT tox,IL1B secr inh
COc1cc(NC(=O)c2ccccc2OCc2ccccc2)cc(OC)c1OC,?,-8%,16µM*,-11%,30
CCOc1ccc(CCNC(=O)COc2cccc(-n3cnnn3)c2)cc1OCC,?,-2%,?,1%,10
Cc1cc(C)n2nc(C(=O)N3CCN(c4ccc([N+](=O)[O-])cc4)CC3)nc2n1,-18%,-2%,-11%,-5%,0
O=C(CSc1nc2ccccc2c(=O)n1-c1cccc(C(F)(F)F)c1)NC1CC1,18µM*,-1%,?,-7%,?
COc1ccc(N2CCN(c3ccc(-c4nc(-c5ccccc5)no4)cc3[N+](=O)[O-])CC2)cc1,-30%,.,?,.,.
CCN1CCN(C(=O)c2ccccc2N(Cc2ccccc2)S(C)(=O)=O)CC1,-9%,4%,1%,7%,19
Nc1ccc(Nc2nc(-c3ccncc3)cs2)cc1,?,?,18µM*,?,?
COc1ccc(S(=O)(=O)N2CCCCCC2)cc1C(=O)N1CCN(c2ccccc2C)CC1,?,-15%,21µM*,-2%,-1
Cc1c(C(=O)NCCCN2CCCCC2)oc2ccc3c(c12)C(O)CC1(CCCCC1)O3 (centres undefined),?,3%,16µM*,2%,-4
CSc1ncccc1C(=O)OCC(=O)c1cccs1,2%,11%,-7%,-1%,31
CC(=O)OC1CC(O)C(C)(C)C2CC(OC(C)=O)[C@]3(C)C(CC[C@@]4(C)C(c5ccoc5)OC(=O)C5OC534)[C@]12C (some centres undefined),5%,.,10%,.,.
Cc1ccc(C2CC(C(F)(F)F)n3nc(C(=O)Nc4c(C)n(C)n(-c5ccccc5)c4=O)cc3N2)cc1 (centres undefined),?,-10%,?,-18%,-7
CCCN1CNc2c(c(=O)[nH]c(=S)n2CCc2cc(Cl)ccc2Cl)C1,?,-7%,?,-18%,.
Cc1cc(C)c2oc(-c3ccc(C)c(NC(=S)NC(=O)/C=C/c4ccco4)c3)nc2c1,?,0%,?,3%,14
COC(=O)CNc1nc(C2CC2)nc2c1nnn2Cc1ccccc1Cl,-17%,12%,-20%,-3%,15
CCCOc1ccc(C(=O)Nc2ccc(NC(=O)c3ccccc3)c(Br)c2)cc1,15µM*,.,-71%,.,.
CCCCCc1ccnc(CC(=O)c2ccc(OC)cc2)c1,8.2µM*,-5%,8.2µM*,-16%,-19
COc1cccc(C(O)c2nc(-c3ccc(N(C)C)cc3)cs2)c1 (centres undefined),23µM*,?,16µM*,-18%,28
Cc1cc(-c2nc(-c3ccncc3)no2)ccc1[N+](=O)[O-],15µM*,24%,?,16%,-8
CSc1ccc(C(O)c2ncc(-c3cccc(OCc4ccccc4)c3)[nH]2)cc1 (centres undefined),?,?,?,?,-15
CC(C)C[C@@H](CNCC(=O)[C@H](Cc1ccccc1)NC(=O)c1[nH]cnc1C(=O)N[C@@H](C)CN)NC(=O)c1nc[nH]c1C(=O)N[C@@H](C)C(=O)O,2%,6%,3%,8%,23
N=c1n(Cc2ccccc2)c2ccccc2n1CC(O)c1ccccc1 (centres undefined),10µM*,?,21µM*,?,?
Cc1ccc(C)c(N2CCN(C(=O)C3CCN(c4nnc(N5CCCC5=O)s4)CC3)CC2)c1,23µM*,-3%,?,-4%,?
CCSc1nccc(-c2nn(-c3ccc(C)cc3)ccc2=O)n1,6.5µM*,9.2µM*,6.5µM*,10µM*,-3
COc1cccc(/C=N/n2cnc3cc(C)c(C)cc32)c1OC,-5%,?,?,-3%,.
SMILES,TDP1 cell CPT,HT1080 IDH1KD tx,DT40 TDP1 no CPT,HT1080-NT tox,IL1B secr inh
COc1cc(/C=C(\C#N)C(=O)NC2CCCCC2C)ccc1OS(=O)(=O)c1ccc(C)cc1 (centres undefined),?,?,16µM*,?,-103*
CCC(C(=O)Nc1ccncc1)c1ccccc1 (centres undefined),?,4%,16µM*,5%,47
CN(Cc1c(C(=O)N/N=C/c2ccccc2O)nnn1-c1nonc1N)C1CCCCC1,?,?,6.5µM*,12µM*,146
COc1cc(C(=O)NCCOc2ccccc2C)cc(OC)c1OC,?,-6%,?,-5%,26
COc1ccc(C(C(=O)NC2CCCC2)N(C(=O)c2snc(-c3ccc(F)cc3)c2N)c2ccc(OC)cc2)cc1 (centres undefined),8.2µM*,3%,3.7µM*,-17%,-2
CCCCCCn1c(-c2ccco2)nc2oc3cc(OC)ccc3c(=O)c2c1=O,?,13%,21µM*,10%,-14
Cc1nc2ccccc2n1C(=O)c1cc(-c2ccc(Br)cc2)nc2ccccc12,?,-6%,-26%,0%,8
O=C(Nc1ccccc1)c1ccc(=O)n(Cc2ccc(F)c(F)c2)c1,-17%,-13%,-28%,7%,12
CC1C(=O)c2ccccc2CC1C(=O)O (centres undefined),10%,0%,-10%,7%,22
Nc1c(C(=O)Nc2ccccc2)sc2nc3c(cc12)CN(Cc1ccccc1)CC3,?,.,23µM*,.,.
O=C(NC(=S)N1CCN(c2ccc(Cl)cc2[N+](=O)[O-])CC1)c1cccs1,9.2µM*,-4%,21µM*,-3%,26
CCN1CCN(c2ccc(S(=O)(=O)N3CCOCC3)cc2NC(=O)/C=C/c2ccc([N+](=O)[O-])cc2)CC1,?,-6%,2.9µM*,-6%,-106*
Cc1c(CC(=O)N2CCN(C(=O)C3COc4ccccc4O3)CC2)c(=O)oc2c(C)c(O)ccc12 (centres undefined),?,-9%,?,-10%,-8
CCCCCCCCN1C(=O)[C@H](CC(=O)NCCCC)C[C@@]2(C(=O)OC)CC(C)(C)CC=C12,10µM*,?,12µM*,?,15
O=C1C(Cc2ccccc2)Nc2ncnc(N3CCN(c4ccccc4)CC3)c2N1Cc1ccccc1 (centres undefined),?,0%,18µM*,-30%,-59*
Cc1ccc(N=C2NC(=O)/C(=C\c3cccs3)S2)cc1C,?,-27%,?,-19%,-8
CCOC(=O)/C(C#N)=C/c1cc(C)n(-c2ccccc2)c1C,16µM*,12%,21µM*,4%,-12
O=C(/C=C/c1ccc(Cl)c([N+](=O)[O-])c1)Nc1ccc(N2CCCC2)cc1,?,-13%,?,?,28
Cc1ccccc1Cn1nnc(C(=O)Nc2ccc3c(c2)OCCO3)c1N,?,?,?,-6%,?
CCC1=NN(C(=O)COc2ccccc2)C(O)(c2ccc(Br)cc2)C1 (centres undefined),?,-7%,21µM*,-20%,6
CN(C)c1ccc(/C=C/C(=O)c2cc(Cl)ccc2O)cc1,?,0%,?,-10%,-11
O=C(O)Cc1c(C(=O)O)nnn1-c1ccc(Cl)cc1Cl,-2%,10%,26%,8%,25

# Compound activity as filed in PubChem BioAssay.
